Source: PubChem BioAssay (EPA / NIEHS)
Activity calls are given as the source filed them. How the source made its calls: active means hit-call score of the fitted dose curve at least 0.9, where 1 is the maximum; inactive means score below 0.9.

Columns and labels:
[1] = ATG_GRE_CIS: Attagene CIS-FACTORIAL HepG2 Assay for human Glucocorticoid Response Elements (GRE) (AID 2282947); details: HepG2 GRE cis-reporter, Attagene multiplex mRNA; actives raise or lower the signal
Summary of the method: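 Fluorescence intensity of reporter-specific cDNA fragments, separated by capillary electrophoresis, provides the signal. Constructs carry cis-regulating promoters in transiently transfected HepG2 liver cells; 24 h incubation; fitting is bidirectional against DMSO.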

[2] = ATG_ISRE_CIS: Attagene CIS-FACTORIAL HepG2 Assay for human Interferon Regulatory Factor 1 (IRF1) binding to an Interferon-Stimulated Response Element (ISRE) (AID 2282948); details: HepG2 ISRE cis-reporter (Attagene), mRNA transcription readout; actives raise or lower the signal
Summary of the method: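 Endogenous transcription factor activity read as reporter transcript abundance via RT-PCR and capillary electrophoresis. HepG2 cells transiently transfected, 24 h chemical exposure. Gain or loss fitted against DMSO baseline.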

[3] = ATG_M_32_CIS: Attagene CIS-FACTORIAL HepG2 Assay for M32 Transcription Factor (Internal Marker) (AID 2282949); details: HepG2 Attagene cis-factorial M32 reporter, mRNA; actives raise or lower the signal;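 further: background control marker of the multiplexed CIS panel rather than a real target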
Summary of the method: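 HepG2 human liver cells transiently transfected with cis-promoter-driven multiple reporter transcription units, dosed 24 h. Reporter mRNA quantified by RT-PCR, FAM-labelled primer extension, HpaI digest and capillary electrophoresis; bidirectional fit versus DMSO baseline.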

[4] = ATG_M_06_CIS: Attagene CIS-FACTORIAL HepG2 Assay for M06 Transcription Factor (Internal Marker) (AID 2282950); details: HepG2 Attagene CIS-FACTORIAL M06 internal marker reporter; actives raise or lower the signal
Summary of the method: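 Steps: transfect HepG2 with multiplexed cis-element reporter constructs; dose chemical 24 h; extract RNA with DNase treatment; reverse-transcribe, PCR-amplify, 6-FAM label, HpaI digest; separate fragments by capillary electrophoresis. Activity fitted both directions versus DMSO.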

[5] = molecular target: Hypoxia-inducible factor 1-alpha (Homo sapiens) (UniProt Q16665); test: ATG_HIF1a_CIS: Attagene CIS-FACTORIAL HepG2 Assay for human Hypoxia Inducible Factor 1 (HIF1A) (AID 2282951); details: HepG2 Attagene cis-factorial HIF1a reporter transcription; actives raise or lower the signal
Summary of the method: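 Cis-element reporter constructs were transiently transfected into HepG2 cells, which were treated for 24 h; reporter RNA was reverse-transcribed, amplified, labelled and resolved by capillary electrophoresis.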

[6] = molecular target: Hepatocyte nuclear factor 6 (Homo sapiens) (UniProt Q9UBC0); test: ATG_HNF6_CIS: Attagene CIS-FACTORIAL HepG2 Assay for human Hepatocyte Nuclear Factor 6 (HNF6) (AID 2282952); details: HepG2 Attagene cis-factorial HNF6 reporter transcription; actives raise or lower the signal
Summary of the method: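 Using cis-element reporters in HepG2 liver cells, the assay tracks endogenous factor-driven transcription 24 h post-dosing. Signal comes from 6-FAM-labelled, HpaI-digested RT-PCR fragments, with gain or loss scored against DMSO.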

[7] = ATG_MRE_CIS: Attagene CIS-FACTORIAL HepG2 Assay for human Metal Responsive Element (MRE) (AID 2282954); details: HepG2 MRE cis-reporter transcription, Attagene multiplex; actives raise or lower the signal
Summary of the method: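 Measured here is mRNA induction from an MRE cis-element reporter in HepG2 after 24 h, quantified by fluorescence of labelled RT-PCR products on capillary electrophoresis; gain- and loss-of-signal fits use DMSO as baseline.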

[8] = ATG_PBREM_CIS: Attagene CIS-FACTORIAL HepG2 Assay for human Phenobarbital-responsive Enhancer Module (PBREM) (AID 2282955); details: HepG2 PBREM cis-reporter, Attagene multiplexed transcription; actives raise or lower the signal
Summary of the method: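 Multiplexed cis-reporter readout in human hepatoma HepG2 cells; PBREM-regulated transcript quantified after 24 h exposure by fluorescent RT-PCR fragment analysis. Signal changes up or down fitted relative to DMSO.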

[9] = molecular target: Paired box protein Pax-6 (Homo sapiens) (UniProt P26367); test: ATG_Pax6_CIS: Attagene CIS-FACTORIAL HepG2 Assay for human Paired Box 6 (PAX6) (AID 2282956); details: HepG2 CIS-FACTORIAL PAX6 reporter transcription, RNA readout; actives raise or lower the signal
Summary of the method: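 Read-out is reporter transcript level, measured by RT-PCR with fluorescent primer extension and capillary electrophoresis after 24 h dosing of transfected HepG2 cells. Activity in either direction fitted relative to DMSO control.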

[10] = ATG_PXRE_CIS: Attagene CIS-FACTORIAL HepG2 Assay for human Pregnane X Receptor Element (PXRE) (AID 2282957); details: HepG2 Attagene CIS-FACTORIAL PXRE reporter, mRNA; actives raise or lower the signal
Summary of the method: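 Using HepG2 transfected with multiple reporter transcription units, endogenous factor-driven transcription was scored as reporter mRNA after 24 h exposure.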

[11] = ATG_RORE_CIS: Attagene CIS-FACTORIAL HepG2 Assay for human RAR-related Orphan Receptor Element (RORE) (AID 2282959); details: HepG2 Attagene cis-factorial RORE reporter, mRNA; actives raise or lower the signal
Summary of the method: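 Transfect HepG2 with MRTUs; treat 24 h; extract RNA; RT with oligo(dT); PCR with reporter-specific primers; 6-FAM primer extension; HpaI digest 2 h at 37 C; capillary electrophoresis. Fit vs DMSO, bidirectional.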

[12] = ATG_Sox_CIS: Attagene CIS-FACTORIAL HepG2 Assay for human SRY-box transcription factor (SOX) (AID 2282960); details: HepG2 Attagene cis-factorial SOX reporter, mRNA; actives raise or lower the signal
Summary of the method: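 Fluorescence-labelled cDNA fragments from reporter transcripts, sized by CE, give the signal. Cells: HepG2, transiently transfected with cis-regulated reporter units. Exposure 24 h; DMSO negative control; bidirectional curve fitting.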

[13] = molecular target: Transcription factor Sp1 (Homo sapiens) (UniProt P08047); test: ATG_Sp1_CIS: Attagene CIS-FACTORIAL HepG2 Assay for human Specificity Protein 1 (Sp1) (AID 2282961); details: HepG2 Sp1 cis-reporter transcription, actives raise or lower the signal
Summary of the method: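 Chemicals are dosed onto HepG2 cells transfected with multiple cis-promoter reporter constructs, and after 24 h reporter RNA is reverse-transcribed, PCR-amplified and resolved by capillary electrophoresis for fluorescence quantitation; activity is scored up or down against DMSO.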

[14] = ATG_SREBP_CIS: Attagene CIS-FACTORIAL HepG2 Assay for human Sterol Regulatory Element Binding (SREBP) (AID 2282962); details: HepG2 Attagene cis-factorial SREBP reporter, mRNA; actives raise or lower the signal
Summary of the method: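 Endogenous SREBP activity read as cis-element-driven reporter transcript in transiently transfected HepG2, 24 h post-dosing; quantified via RT-PCR plus capillary electrophoresis of fluorescent fragments. Gain or loss of signal fitted relative to DMSO baseline.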

[15] = molecular target: Signal transducer and activator of transcription 3 (Homo sapiens) (UniProt P40763); test: ATG_STAT3_CIS: Attagene CIS-FACTORIAL HepG2 Assay for human Signal Transducer and Activator of Transcription 3 (STAT3) (AID 2282963); details: HepG2, Attagene cis-factorial STAT3 reporter transcription; actives raise or lower the signal
Summary of the method: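 Fluorescence intensity of 6-FAM-labelled reporter fragments, separated by capillary electrophoresis after RT-PCR, gave the signal. Cells were HepG2 transfected with cis-element reporter units and treated 24 h; fitting was bidirectional relative to DMSO.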

[16] = ATG_TA_CIS: Attagene CIS-FACTORIAL HepG2 Assay for human TA Basal Promoter (AID 2282964); details: HepG2 Attagene CIS-factorial TA basal promoter reporter; actives raise or lower the signal
Summary of the method: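 Steps: transfect HepG2 with MRTUs; dose 24 h; isolate RNA, DNase-treat, reverse-transcribe; PCR and FAM-label reporter cDNA; digest with HpaI 2h at 37 C; run capillary electrophoresis. Activity fitted both directions against DMSO.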

[17] = ATG_TCF_b_cat_CIS: Attagene CIS-FACTORIAL HepG2 Assay for human T-Cell-Factor with beta-catenin (TCF/b-cat) (AID 2282965); details: HepG2 TCF/beta-catenin cis-reporter transcription, actives raise or lower the signal
Summary of the method: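 HepG2 cells transiently transfected with cis-promoter-driven multiplexed reporter units; reporter mRNA measured 24 h after dosing by RT-PCR, FAM labelling, HpaI digestion and capillary electrophoresis. Bidirectional fitting relative to DMSO baseline.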

[18] = ATG_PPRE_CIS: Attagene CIS-FACTORIAL HepG2 Assay for human Peroxisome Proliferator-activated Response Element (PPRE) (AID 2282958); details: HepG2 PPRE cis-element reporter, Attagene transcription factor profiling; actives raise or lower the signal
Summary of the method: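 DMSO served as negative control and baseline for bidirectional curve fitting. Signal came from PPRE-regulated reporter mRNA in HepG2 cells, measured 24 h post-dosing by RT-PCR, 6-FAM primer extension and capillary electrophoresis.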

[19] = molecular target: Heat shock factor protein 1 (Homo sapiens) (UniProt Q00613); test: ATG_HSE_CIS: Attagene CIS-FACTORIAL HepG2 Assay for human Heat Shock Transcription Factor 1 (HSE) (AID 2282953); details: HepG2 HSE cis-reporter, Attagene RNA transcription; actives raise or lower the signal
Summary of the method: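 Cells were transfected with cis-element-driven reporter constructs, dosed for 24 h, then total RNA was reverse-transcribed and reporter cDNA amplified, FAM-labelled and digested with HpaI. Fragments were resolved by capillary electrophoresis; gain or loss was fitted against DMSO.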

Measured: AC50

Chain of Transcription factor Sp1 (Homo sapiens) (P08047 whole entry, looked up): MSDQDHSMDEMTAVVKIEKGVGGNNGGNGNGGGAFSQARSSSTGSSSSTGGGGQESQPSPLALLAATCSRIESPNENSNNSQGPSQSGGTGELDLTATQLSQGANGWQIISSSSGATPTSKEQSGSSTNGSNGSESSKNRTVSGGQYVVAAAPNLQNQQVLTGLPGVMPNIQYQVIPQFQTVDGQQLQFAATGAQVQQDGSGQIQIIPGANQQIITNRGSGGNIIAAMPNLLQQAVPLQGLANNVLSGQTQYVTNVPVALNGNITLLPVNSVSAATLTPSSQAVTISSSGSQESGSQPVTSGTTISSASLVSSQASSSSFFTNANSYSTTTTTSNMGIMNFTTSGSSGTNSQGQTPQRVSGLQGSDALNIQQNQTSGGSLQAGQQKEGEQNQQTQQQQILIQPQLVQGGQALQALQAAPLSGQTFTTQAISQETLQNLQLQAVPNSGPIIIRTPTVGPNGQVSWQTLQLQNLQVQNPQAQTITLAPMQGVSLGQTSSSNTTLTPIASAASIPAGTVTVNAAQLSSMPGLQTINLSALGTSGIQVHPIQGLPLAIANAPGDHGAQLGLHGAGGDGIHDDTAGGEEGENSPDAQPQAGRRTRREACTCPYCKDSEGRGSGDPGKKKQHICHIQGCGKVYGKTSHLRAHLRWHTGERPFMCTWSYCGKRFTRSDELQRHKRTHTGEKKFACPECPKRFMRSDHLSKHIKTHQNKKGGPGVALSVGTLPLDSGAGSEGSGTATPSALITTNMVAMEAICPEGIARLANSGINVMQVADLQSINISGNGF
Chain of Hypoxia-inducible factor 1-alpha (Homo sapiens) (Q16665 whole entry, looked up): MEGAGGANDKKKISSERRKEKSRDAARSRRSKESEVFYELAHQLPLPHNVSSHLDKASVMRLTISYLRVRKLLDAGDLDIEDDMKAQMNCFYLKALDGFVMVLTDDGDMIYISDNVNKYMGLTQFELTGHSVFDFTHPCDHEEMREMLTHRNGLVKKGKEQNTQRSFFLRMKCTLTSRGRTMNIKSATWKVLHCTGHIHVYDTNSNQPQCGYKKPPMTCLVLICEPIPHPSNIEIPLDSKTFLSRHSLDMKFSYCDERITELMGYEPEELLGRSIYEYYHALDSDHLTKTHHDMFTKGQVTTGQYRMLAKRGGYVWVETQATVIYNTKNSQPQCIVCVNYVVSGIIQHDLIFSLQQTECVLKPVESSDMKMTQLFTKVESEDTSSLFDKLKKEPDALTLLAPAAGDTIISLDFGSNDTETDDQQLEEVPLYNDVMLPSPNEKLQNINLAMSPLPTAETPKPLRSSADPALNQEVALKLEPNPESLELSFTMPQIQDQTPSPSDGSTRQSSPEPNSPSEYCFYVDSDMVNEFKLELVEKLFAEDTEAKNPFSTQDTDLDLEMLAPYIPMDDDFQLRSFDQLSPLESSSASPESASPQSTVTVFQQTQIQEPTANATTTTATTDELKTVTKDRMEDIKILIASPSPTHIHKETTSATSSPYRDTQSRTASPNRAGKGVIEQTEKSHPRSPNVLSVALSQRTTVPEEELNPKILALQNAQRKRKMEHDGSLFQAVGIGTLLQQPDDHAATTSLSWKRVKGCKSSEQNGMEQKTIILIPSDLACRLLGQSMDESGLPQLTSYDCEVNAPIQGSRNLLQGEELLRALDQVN
Chain of Heat shock factor protein 1 (Homo sapiens) (Q00613 whole entry, looked up, the tested form may be a part): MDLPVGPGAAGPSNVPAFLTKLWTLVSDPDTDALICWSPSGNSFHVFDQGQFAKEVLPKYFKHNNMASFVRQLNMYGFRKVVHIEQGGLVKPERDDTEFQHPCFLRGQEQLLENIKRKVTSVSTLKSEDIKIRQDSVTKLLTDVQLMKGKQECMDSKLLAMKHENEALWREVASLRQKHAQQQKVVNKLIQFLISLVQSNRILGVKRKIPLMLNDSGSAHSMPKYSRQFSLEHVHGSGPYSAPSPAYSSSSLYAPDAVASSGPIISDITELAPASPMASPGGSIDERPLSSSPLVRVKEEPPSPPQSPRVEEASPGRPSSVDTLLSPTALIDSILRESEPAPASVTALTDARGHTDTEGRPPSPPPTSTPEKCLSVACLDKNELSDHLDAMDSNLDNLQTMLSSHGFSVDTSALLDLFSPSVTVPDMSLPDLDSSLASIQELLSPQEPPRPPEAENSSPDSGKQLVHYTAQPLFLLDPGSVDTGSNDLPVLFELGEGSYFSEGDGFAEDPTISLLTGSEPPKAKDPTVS
Chain of Hepatocyte nuclear factor 6 (Homo sapiens) (Q9UBC0 whole entry, looked up, the tested form may be a part): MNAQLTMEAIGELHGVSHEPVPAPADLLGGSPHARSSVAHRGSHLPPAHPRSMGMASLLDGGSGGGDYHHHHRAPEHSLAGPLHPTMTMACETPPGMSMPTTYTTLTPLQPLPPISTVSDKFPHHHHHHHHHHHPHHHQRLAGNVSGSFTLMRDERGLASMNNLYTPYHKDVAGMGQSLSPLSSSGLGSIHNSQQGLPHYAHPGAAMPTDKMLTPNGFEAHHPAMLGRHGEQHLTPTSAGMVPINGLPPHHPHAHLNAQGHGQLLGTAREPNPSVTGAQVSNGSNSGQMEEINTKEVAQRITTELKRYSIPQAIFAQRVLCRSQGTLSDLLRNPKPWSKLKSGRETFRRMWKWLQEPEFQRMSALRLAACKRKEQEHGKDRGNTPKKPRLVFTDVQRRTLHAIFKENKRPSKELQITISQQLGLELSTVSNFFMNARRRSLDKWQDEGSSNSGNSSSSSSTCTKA
Chain of Signal transducer and activator of transcription 3 (Homo sapiens) (P40763 whole entry, looked up, the tested form may be a part): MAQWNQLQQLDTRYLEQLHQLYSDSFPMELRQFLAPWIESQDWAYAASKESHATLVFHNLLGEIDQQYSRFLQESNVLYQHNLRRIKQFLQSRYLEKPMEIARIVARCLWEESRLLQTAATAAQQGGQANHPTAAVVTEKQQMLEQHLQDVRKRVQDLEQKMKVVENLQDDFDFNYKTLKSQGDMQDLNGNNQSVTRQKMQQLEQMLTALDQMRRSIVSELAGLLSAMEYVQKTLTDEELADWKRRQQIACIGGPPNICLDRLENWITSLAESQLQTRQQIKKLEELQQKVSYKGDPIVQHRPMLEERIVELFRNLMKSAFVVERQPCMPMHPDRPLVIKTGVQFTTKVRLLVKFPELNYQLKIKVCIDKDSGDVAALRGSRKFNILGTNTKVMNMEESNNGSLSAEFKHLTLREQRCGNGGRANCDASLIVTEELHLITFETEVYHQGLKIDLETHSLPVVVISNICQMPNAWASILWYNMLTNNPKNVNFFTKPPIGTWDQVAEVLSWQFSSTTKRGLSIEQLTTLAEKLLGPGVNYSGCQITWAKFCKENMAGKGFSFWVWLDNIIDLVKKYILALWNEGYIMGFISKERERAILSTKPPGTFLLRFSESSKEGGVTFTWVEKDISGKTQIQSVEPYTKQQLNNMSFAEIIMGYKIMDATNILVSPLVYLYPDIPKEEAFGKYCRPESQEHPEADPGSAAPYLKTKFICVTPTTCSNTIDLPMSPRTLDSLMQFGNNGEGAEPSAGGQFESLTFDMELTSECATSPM
Chain of Paired box protein Pax-6 (Homo sapiens) (P26367 whole entry, looked up): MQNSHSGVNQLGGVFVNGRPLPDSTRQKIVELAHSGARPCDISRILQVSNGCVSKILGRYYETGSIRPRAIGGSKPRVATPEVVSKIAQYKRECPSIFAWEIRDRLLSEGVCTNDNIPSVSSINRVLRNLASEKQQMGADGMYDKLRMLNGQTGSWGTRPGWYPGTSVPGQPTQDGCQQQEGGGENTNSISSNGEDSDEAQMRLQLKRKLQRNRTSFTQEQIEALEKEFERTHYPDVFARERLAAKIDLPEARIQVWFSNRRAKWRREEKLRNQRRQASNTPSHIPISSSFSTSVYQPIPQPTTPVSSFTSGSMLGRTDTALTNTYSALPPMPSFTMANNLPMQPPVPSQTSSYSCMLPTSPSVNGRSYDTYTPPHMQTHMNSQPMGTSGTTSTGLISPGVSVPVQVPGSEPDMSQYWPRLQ

C#CC(C)(O)CC(C)C (configuration not stated)
not listed: [18] | [19]
inactive: all other assays above

CCCC(=O)OC(C)(C)Cc1ccccc1
active: [18] 178 µM
not listed: [10] | [11] | [15] | [19]
inactive: all other assays above

COC(C)(C)CCCC(C)CC=O (configuration not stated)
not listed: [7]
inactive: all other assays above

COc1ccc(OC)c(N=Nc2c(O)ccc3ccccc23)c1
not listed: [10] | [18]
inactive: all other assays above

CC(C)OCCO
not listed: [8] | [10] | [18]
inactive: all other assays above

CC(C)Nc1nc(N)nc(Cl)n1
not listed: [11] | [14] | [18]
inactive: all other assays above

CN(C)C(=O)Nc1ccc(Oc2ccc(Cl)cc2)cc1
active: [19] 181 µM | [10] 26.7 µM
not listed: [18]
inactive: all other assays above
